Hits are enriched below; roughly 7.5% of the tested compounds scored in any of these assays.
Rab9 promoter act: activates the Rab9 promoter | AID 485297 | actives 2.8% (n = 320,000) | Huh7 Rab9 promoter-luciferase reporter, luminescence, 24 h | Potency, µM (highest dose often 9.22 µM), without a hit: at the top dose activation, negative = inhibition, usual class: activators; note: % of control where 0% means no effect; nearly all actives have a fitted effect of over 60% in size
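Huh7 reporter line, Rab9 promoter upstream of luciferase. Compound exposure 24 h at 37 °C in reduced-serum medium with 10% FBS. Read-out: luminescence.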
NPC1 prom act: activates the NPC1 promoter; Huh7 NPC1 promoter luciferase reporter, 24 h; Potency, µM (series often up to 9.22 µM), without a hit: at the top dose activation, most hits filed as activators; actives 2.4% (n = 320,000); note: % of control where 0% means no effect; nearly all actives have a fitted effect of over 60% in size
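Quantitative HTS used a cell-based reporter: Huh7 cells stably bearing the NPC1 promoter upstream of luciferase were treated with compounds for 24 h, and promoter activation was read as luminescence.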
ELG1 genotoxic: induces genotoxicity in HEK293T cells with luciferase-tagged ELG1. HEK293T ELG1-luciferase reporter, luminescence, 16 h. Potency, µM (titrated, usually from 46 µM), without a hit: top-dose activity change, positive = activation, actives largely listed as activators. actives 1.3% (n = 330,000). AID 504466; note: % of control where 0% means no effect; nearly all actives have a fitted effect of over 60% in size
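Cells (2,000/well) expressing the ELG1-luciferase fusion are dosed by pin tool and kept 16 hr at 37 °C, 5% CO2. Signal comes from ONE-Glo luciferase reagent after 30 min at room temperature.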
SMN2 splice up: increases expression of the SMN2 splice variant; HEK293 SMN2-luciferase splicing reporter, luminescence, 30-36 h; Potency, µM (top dose mostly 46.1 µM), for inactives: top-dose activity change, positive = activation, actives largely listed as activators; actives 2.8% (n = 210,000); AID 1458; note: % of control where 0% means no effect; nearly all actives have a fitted effect of over 55% in size
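HEK293 cells carry an SMN2 […]–luciferase reporter in which exon 7 inclusion puts luciferase in frame. Cells were plated 10-12 h before compound addition, then incubated 30-36 h at 37C. ONE-Glo luminescence was read; sodium butyrate at 4.5 mM final served as control.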
FLuc modulator: counter-screen for miR-21 project: firefly luciferase inhibitors or activators. P08659. purified FLuc, Km substrates, luminescence inhibition. Potency, µM (top dose mostly 57.5 µM), for inactives: at the highest dose activity change, negative = inhibition, usual class: inhibitors. actives 6.9% (n = 360,000). AID 588342;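 note: plate controls were vehicle for no effect and reference inhibitor for full effect; nearly all actives have a fitted effect of over 55% in size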
Target sequence (P08659 whole entry, looked up): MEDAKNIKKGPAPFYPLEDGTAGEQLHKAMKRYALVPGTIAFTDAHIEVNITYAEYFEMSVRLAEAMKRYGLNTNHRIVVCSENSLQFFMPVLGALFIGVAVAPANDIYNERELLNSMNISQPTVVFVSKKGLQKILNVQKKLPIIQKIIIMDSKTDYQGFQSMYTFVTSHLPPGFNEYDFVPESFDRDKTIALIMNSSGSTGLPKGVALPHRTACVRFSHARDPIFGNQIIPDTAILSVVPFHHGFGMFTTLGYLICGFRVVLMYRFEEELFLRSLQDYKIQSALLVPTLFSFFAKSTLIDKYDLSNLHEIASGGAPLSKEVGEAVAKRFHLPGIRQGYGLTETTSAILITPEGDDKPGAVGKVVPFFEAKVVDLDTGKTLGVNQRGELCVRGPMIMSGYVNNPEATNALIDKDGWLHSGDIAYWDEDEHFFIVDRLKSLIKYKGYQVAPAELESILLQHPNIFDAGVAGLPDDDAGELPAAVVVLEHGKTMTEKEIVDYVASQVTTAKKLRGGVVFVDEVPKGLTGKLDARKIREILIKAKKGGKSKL
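Purified P. pyralis luciferase, 10 nM final, with Km-level 10 uM D-luciferin and 10 uM ATP in 50 mM Tris acetate pH 7.5, 10 mM Mg acetate, 0.01% Tween-20, 0.05% BSA; 6-point qHTS titration about 60 µM downward; luminescence read.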
Numbers without * were called inactive; ! = not confirmed by another sample; [ ] = dose if it differs, or a comment. Calls come from the whole dose curve; as a rule, active = well fitted curve in the direction sought with a large enough effect; inconclusive = small, poorly fitted or top-dose-only effect, or another doubt; inactive = no such curve, though single readings can be large; an effect the other way counts as inactive or inconclusive. Potency is the fitted concentration of half-maximal effect.

Results for O=C(O/N=C1\CCCc2ccccc21)c1ccc(F)cc1 ?
Rab9 promoter act: -4%; NPC1 prom act: 7%; ELG1 genotoxic: inconclusive; SMN2 splice up: 12%; FLuc modulator: 0.21µM*

How did CCc1ccc(C(=O)COC(=O)C(NC(=O)C2CCC(C)CC2)C(C)C)cc1 (stereo not given) do in these assays?
SMN2 splice up: -6%; FLuc modulator: 1.7µM*

Results for Cc1ccc(OCc2nc(-c3ccccn3)n[nH]2)cc1 ?
Rab9 promoter act: inconclusive; NPC1 prom act: inconclusive; ELG1 genotoxic: 7%; SMN2 splice up: inconclusive; FLuc modulator: 24µM*

Results for C/C(=N\NC(=O)c1cccc2ccccc12)c1ccccn1 ?
Rab9 promoter act: -30%; NPC1 prom act: 9%; ELG1 genotoxic: inconclusive; FLuc modulator: inconclusive

What do the screens show for `CC1CCN(CCCNC(=O)C2CCN(S(=O)(=O)N3CCC4(CC3)OCCO4)CC2)CC1`?
Rab9 promoter act: inconclusive; NPC1 prom act: 2%; ELG1 genotoxic: 1%; FLuc modulator: 1%

Results for CCOC(=O)c1sc(NC(=O)C(C)(C)C)cc1C ?
Rab9 promoter act: 3.2µM*; NPC1 prom act: 2.8µM*; ELG1 genotoxic: 18µM*; SMN2 splice up: 10µM*; FLuc modulator: 12µM*

Results for COc1ccc2cc(C3NC(=O)c4ccccc4N3)c(Cl)nc2c1 (stereo not given) ?
Rab9 promoter act: -5%; NPC1 prom act: -2%; ELG1 genotoxic: 0%; SMN2 splice up: -43%; FLuc modulator: -4%

How did O=C(N[C@H]1/C=C\[C@@H](O)CCCC1)OCc1ccccc1 do in these assays?
ELG1 genotoxic: 15µM*

What do the screens show for `CC(C)CN(c1ccccc1)S(=O)(=O)c1nnc(NC(=O)c2ccco2)s1`?
Rab9 promoter act: 0%; NPC1 prom act: 2%; ELG1 genotoxic: -3%; FLuc modulator: 0.85µM*!

How did O=C(NCc1ccccc1)c1cccc(COc2cc(Cl)ccc2Cl)c1 do in these assays?
Rab9 promoter act: 3.2µM*; NPC1 prom act: 2.5µM*; ELG1 genotoxic: inconclusive; SMN2 splice up: 13µM*; FLuc modulator: inconclusive

What do the screens show for `COc1ccc(C(=O)NCc2nnc(SCC(=O)Nc3cc(OC)ccc3OC)o2)cc1`?
Rab9 promoter act: 2%; NPC1 prom act: 0%; ELG1 genotoxic: 0%; FLuc modulator: 3%

How did O=S(=O)(c1ccc(NC(=S)N/N=C/c2ccc(O)c(O)c2)cc1)N1CCOCC1 do in these assays?
Rab9 promoter act: -5%; NPC1 prom act: -2%; ELG1 genotoxic: 3%; FLuc modulator: 17µM*

Results for O=C(CCOc1ccccc1)Nc1ccc(Br)cc1 ?
Rab9 promoter act: 3.2µM*; NPC1 prom act: inconclusive; ELG1 genotoxic: 17%; FLuc modulator: inconclusive

Results for COc1cc(/C=C/c2cc(C(=O)O)c3ccccc3n2)ccc1OC(F)F ?
Rab9 promoter act: 3.2µM*; NPC1 prom act: 3.2µM*; ELG1 genotoxic: 3%; FLuc modulator: 0.43µM*

What do the screens show for `CC(C)(C)OC(=O)N1CCC[C@H]1C(=O)O`?
Rab9 promoter act: -3%; NPC1 prom act: 2%; ELG1 genotoxic: -2%; FLuc modulator: 2%

What do the screens show for `COc1cc(C(=O)NCCC2=CCCCC2)cc(OC)c1OC`?
Rab9 promoter act: 4%; NPC1 prom act: 2%; ELG1 genotoxic: 0%; SMN2 splice up: -4%; FLuc modulator: 2%

Results for Cc1ccc(NC(=O)c2ccc(OC(=O)COc3cccc(Cl)c3)cc2)cc1 ?
Rab9 promoter act: 2.8µM*; NPC1 prom act: 2.8µM*; ELG1 genotoxic: inconclusive; SMN2 splice up: 25µM*; FLuc modulator: inconclusive

Results for CC(=O)c1ccc(NC(=O)NNS(=O)(=O)c2ccc([N+](=O)[O-])cc2)cc1 ?
Rab9 promoter act: 11%; NPC1 prom act: 0%; ELG1 genotoxic: 1%; FLuc modulator: 4%

How did Cc1nc(-c2ccccc2)cs1 do in these assays?
Rab9 promoter act: 0%; NPC1 prom act: -4%; ELG1 genotoxic: 0%; SMN2 splice up: 15%; FLuc modulator: -14%

How did Cc1cccc(/C=C2\Oc3cc(OS(C)(=O)=O)ccc3C2=O)c1 do in these assays?
Rab9 promoter act: 16%; NPC1 prom act: 22%; ELG1 genotoxic: 9%; SMN2 splice up: -13%; FLuc modulator: 17µM*

Results for CCOC(=O)c1c(C)[nH]c(CCC(=O)NCc2ccc(N(C)C)cc2)c1C ?
FLuc modulator: -12%

Results for CC(=O)Cc1nsc(NC(=O)c2ccc(-c3ccc(Cl)cc3Cl)o2)n1 ?
Rab9 promoter act: 3%; NPC1 prom act: 3%; ELG1 genotoxic: -3%; SMN2 splice up: -2%; FLuc modulator: 6.7µM*

Results for O=C1COc2ccc(C(=O)COC(=O)c3ccco3)cc2N1 ?
Rab9 promoter act: -1%; NPC1 prom act: 0%; ELG1 genotoxic: 1%; FLuc modulator: 12µM*

Results for O=C(COc1ccc(Cl)cc1Br)NC1CC1 ?
Rab9 promoter act: 28%; NPC1 prom act: inconclusive; ELG1 genotoxic: 10%; FLuc modulator: 13µM*

What do the screens show for `O=C(Cc1ccc(Cl)cc1)Nc1ccc2oc(-c3ccccc3F)nc2c1`?
SMN2 splice up: 14%; FLuc modulator: -14%

What do the screens show for `Cc1noc(C)c1CSc1nc2ccccc2c(=O)n1-c1ccc(F)cc1F`?
Rab9 promoter act: -11%; NPC1 prom act: -22%; ELG1 genotoxic: 18%; SMN2 splice up: 11µM*; FLuc modulator: -1%

What do the screens show for `O=C(O)COc1ccc(Br)cc1/C=N\Nc1ccccn1`?
Rab9 promoter act: 6%; NPC1 prom act: 0%; ELG1 genotoxic: 0%; FLuc modulator: inconclusive

How did O=C(OC1CCOC1=O)c1cc(-c2cccc(Br)c2)nc2ccccc12 (stereo not given) do in these assays?
Rab9 promoter act: -3%; NPC1 prom act: -4%; ELG1 genotoxic: 3%; SMN2 splice up: 14%; FLuc modulator: inconclusive

How did COc1cc([N+](=O)[O-])ccc1NC(=S)Nn1cnnc1 do in these assays?
Rab9 promoter act: 1%; NPC1 prom act: -6%; ELG1 genotoxic: -4%; FLuc modulator: inconclusive

What do the screens show for `COC(=O)c1ccc(C(=O)OC)c(NC(=O)COC(=O)C23CC4CC(CC(O)(C4)C2)C3)c1`?
Rab9 promoter act: -4%; NPC1 prom act: 1%; ELG1 genotoxic: -1%; FLuc modulator: -4%

Results for Cc1ccc2oc(C(=O)N(CCO)Cc3ccccc3)c(C)c2c1 ?
Rab9 promoter act: 0%; NPC1 prom act: -2%; ELG1 genotoxic: 5%; FLuc modulator: -2%

What do the screens show for `O=c1oc2ccccc2c2c1nc(C(F)(F)F)n2-c1ccccc1`?
Rab9 promoter act: 4%; NPC1 prom act: -3%; ELG1 genotoxic: 4%; SMN2 splice up: -15%; FLuc modulator: 3%

Screening results from PubChem BioAssay.
